Reference: PubChem BioAssay (EPA / NIEHS)
Values joined by “and” are separate entries in the source; they are usually repeats but may differ in a detail not shown here. Equal values may be shown once. More than one record can exist for a structure, and the calls need not agree. Active and inactive are the calls of the source. The calls were made as follows: active = hit-call score of the fitted dose curve at least 0.9, where 1 is the maximum; inactive = score below 0.9.

What was measured:
[1] = APR_HepG2_P-H2AX_72hr: Apredica 72-hour HepG2 Assay for H2AX Phosphorylation (AID 2282916); conditions: imaging, actives raise or lower the signal;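 also: phospho-histone H2A.x immunostain intensity per cell marking DNA damage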
Outline: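 HepG2 human liver cells were exposed for 72 hr to compounds at 0.39–200 uM (10 concentrations, duplicate per plate) in 0.5% v/v DMSO. Fixed, permeabilized cells were immunolabeled for phospho-histone H2A.x with Hoechst 33342 and imaged by HCS fluorescence; bidirectional fit versus DMSO.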

[2] = APR_HepG2_MitoMembPot_72hr: Apredica 72-hour HepG2 Assay for Mitochondrial Membrane Potential (AID 2282917); conditions: imaging, actives raise or lower the signal
Outline: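 HepG2 cells exposed 72 h to compounds at 0.39–200 uM (0.5% v/v DMSO, duplicates); MitoTracker Red CMXRos 250 nM loaded 30 min before 3.7% formaldehyde fixation, imaged by HCS fluorescence. Bidirectional fit versus DMSO.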

[3] = APR_HepG2_MitoticArrest_72hr: Apredica 72-hour HepG2 Assay for Mitotic Arrest (AID 2282918); conditions: high-content imaging, actives raise or lower the signal
Outline: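 Read-out is phospho-histone H3 immunofluorescence with Hoechst nuclear segmentation, imaged at 20x. Human HepG2 liver cells received ten concentrations (0.39–200 uM, final DMSO 0.5% v/v) for 72 hr before fixation. Gain or loss of signal was fitted relative to DMSO.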

[4] = APR_HepG2_MicrotubuleCSK_72hr: Apredica 72-hour HepG2 Assay for Microtubule CSK Stabilty (AID 2282919); conditions: HepG2 microtubule cytoskeleton, high-content imaging, actives raise or lower the signal
Outline: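 HepG2 human liver cells were dosed for 72 h at ten concentrations from 0.39 to 200 uM in duplicate (0.5% v/v DMSO final). Fixed, permeabilized cells were immunostained for alpha-tubulin (Cy5) with a Hoechst counterstain and imaged at 20x.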

[5] = APR_HepG2_StressKinase_72hr: Apredica 72-hour HepG2 Assay for Stress Kinase (AID 2282921); conditions: HepG2 stress kinase (phospho-c-Jun) imaging, actives raise or lower the signal
Outline: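 Cells were exposed for 72 h to ten concentrations (0.39–200 uM, duplicate) at 0.5% v/v DMSO final, then fixed with 3.7% formaldehyde, permeabilized and immunostained for phospho-c-Jun (Cy3 secondary) with Hoechst nuclear counterstain.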

[6] = APR_HepG2_StressKinase_24hr: Apredica 24-hour HepG2 Assay for Stress Kinase (AID 2282922); conditions: HepG2 stress kinase (phospho-c-Jun) imaging, actives raise or lower the signal
Outline: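 HepG2 cells exposed 24 hr to compound at 0.39–200 uM (10 concentrations, duplicate), 0.5% v/v DMSO final. Fixed in 3.7% formaldehyde, permeabilized with Triton X-100, immunolabeled for phospho-c-Jun with Hoechst 33342; HCS fluorescence imaging, bidirectional fit versus DMSO.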

[7] = APR_HepG2_MitoMass_72hr: Apredica 72-hour HepG2 Assay for Mitochondrial Mass (AID 2282924); conditions: high-content imaging, actives raise or lower the signal;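 also: MitoTracker Red CMXRos stain intensity per cell imaged as mitochondrial mass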
Outline: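 HepG2 cells were exposed for 72 hr to compounds at 0.39–200 uM (ten concentrations, duplicate, 0.5% v/v DMSO final). Live cells were stained with 250 nM MitoTracker Red CMXRos for 30 min, then fixed in 3.7% formaldehyde and imaged by HCS fluorescence.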

[8] = APR_HepG2_NuclearSize_72hr: Apredica 72-hour HepG2 Assay for Nuclear Size (AID 2282925); conditions: high-content imaging, actives raise or lower the signal
Outline: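 HepG2 cells were exposed to compounds at ten concentrations from 0.39 to 200 uM (duplicate, 0.5% DMSO final) for 72 hr. After fixation in 3.7% formaldehyde, nuclei were stained with Hoechst 33342 (2 ug/mL) and imaged at 20x.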

[9] = ATG_CRE_CIS: Attagene CIS-FACTORIAL HepG2 Assay for human cAMP Responsive Element (CRE) binding protein 3 (AID 2282926); conditions: HepG2 CRE cis-reporter, Attagene multiplexed mRNA; actives raise or lower the signal
Outline: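 Human liver HepG2, transient MRTU transfection, 24 h compound exposure. Total RNA → oligo(dT) RT → PCR → 6-FAM primer extension → HpaI cut → CE. Activity called both directions vs DMSO.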

[10] = ATG_CMV_CIS: Attagene CIS-FACTORIAL HepG2 Assay for human CMV (Internal Marker) (AID 2282928); conditions: HepG2 CMV promoter reporter, transcription factor profiling; actives raise or lower the signal;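 also: endpoint acts as a background internal control marker rather than a target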
Outline: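 CMV internal-marker background readout in transiently transfected HepG2 cells bearing cis-regulated reporter units. Reporter mRNA is measured 24 h after dosing by RT-PCR and capillary electrophoresis, with bidirectional fitting against DMSO.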

[11] = ATG_DR4_LXR_CIS: Attagene CIS-FACTORIAL HepG2 Assay for human Liver X Receptor (LXR), DR4 submotif (AID 2282929); conditions: HepG2 Attagene DR4 cis-reporter, mRNA transcription; actives raise or lower the signal
Outline: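 Total RNA from 24 h-treated, MRTU-transfected HepG2 cells underwent reverse transcription, PCR, fluorescent primer extension and restriction digestion before capillary electrophoresis. Both increases and decreases in reporter signal were fitted against DMSO.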

[12] = molecular target: Aryl hydrocarbon receptor (Homo sapiens) (UniProt P35869); experiment: ATG_Ahr_CIS: Attagene CIS-FACTORIAL HepG2 Assay for human Aryl Hydrocarbon Receptor (Ahr) (AID 2282930); conditions: HepG2 AhR cis-factorial reporter transcription; actives raise or lower the signal
Aryl hydrocarbon receptor (Homo sapiens), sequence (P35869 whole entry, looked up): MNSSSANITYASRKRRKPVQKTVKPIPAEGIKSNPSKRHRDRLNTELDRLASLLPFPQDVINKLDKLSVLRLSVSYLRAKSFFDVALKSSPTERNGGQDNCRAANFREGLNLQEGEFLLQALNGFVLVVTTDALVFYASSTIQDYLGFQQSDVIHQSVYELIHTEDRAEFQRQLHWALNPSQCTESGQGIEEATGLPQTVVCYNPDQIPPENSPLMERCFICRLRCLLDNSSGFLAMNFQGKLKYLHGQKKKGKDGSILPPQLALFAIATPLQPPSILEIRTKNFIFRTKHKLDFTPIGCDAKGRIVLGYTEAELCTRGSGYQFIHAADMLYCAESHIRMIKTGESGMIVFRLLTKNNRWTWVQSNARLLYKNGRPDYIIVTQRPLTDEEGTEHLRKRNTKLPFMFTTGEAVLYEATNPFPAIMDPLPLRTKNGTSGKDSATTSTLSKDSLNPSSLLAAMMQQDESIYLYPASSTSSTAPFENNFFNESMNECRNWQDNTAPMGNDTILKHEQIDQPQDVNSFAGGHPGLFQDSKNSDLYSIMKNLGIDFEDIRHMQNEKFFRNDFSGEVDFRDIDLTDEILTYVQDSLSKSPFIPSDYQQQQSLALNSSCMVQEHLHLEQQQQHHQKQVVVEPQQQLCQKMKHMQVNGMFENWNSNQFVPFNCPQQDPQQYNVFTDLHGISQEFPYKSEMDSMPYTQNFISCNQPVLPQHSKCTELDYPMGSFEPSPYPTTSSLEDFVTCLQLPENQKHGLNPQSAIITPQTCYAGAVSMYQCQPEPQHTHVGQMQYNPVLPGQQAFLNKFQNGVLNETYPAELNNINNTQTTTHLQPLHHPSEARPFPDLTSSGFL
Outline: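 Following 24 h of chemical dosing, transfected HepG2 liver cells with cis-driven reporter units were lysed for RNA; reporter mRNA was quantified via RT-PCR and capillary electrophoresis, and responses fitted bidirectionally from DMSO.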

[13] = ATG_AP_1_CIS: Attagene CIS-FACTORIAL HepG2 Assay for human Activator Protein 1 (AP-1) (AID 2282931); conditions: HepG2 Attagene cis-factorial AP-1 reporter mRNA; actives raise or lower the signal
Outline: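 HepG2, transient cis-reporter transfection; 24 h; readout RT-PCR/CE fluorescence; DMSO baseline, gain and loss fitted.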

[14] = ATG_AP_2_CIS: Attagene CIS-FACTORIAL HepG2 Assay for human Activator Protein 2 (AP-2) (AID 2282932); conditions: HepG2 AP-2 cis-reporter, Attagene transcription factor profiling; actives raise or lower the signal
Outline: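 HepG2 cells were transiently transfected with multiple cis-promoter reporter transcription units and dosed for 24 h. Reporter mRNA was measured by RT-PCR with capillary electrophoresis fluorescence; bidirectional fits relative to DMSO baseline.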

[15] = ATG_BRE_CIS: Attagene CIS-FACTORIAL HepG2 Assay for human Bone Morphogenetic Protein (BMP) Response Element (BRE) (AID 2282933); conditions: HepG2 BMP response element reporter, Attagene transcription factor profiling; actives raise or lower the signal
Outline: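 Multiplexed cis-reporter assay, HepG2, 24 h exposure. mRNA from reporter units quantified via RT-PCR/CE; DMSO baseline; bidirectional curve fit.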

[16] = molecular target: Transcription factor E2F1 (Homo sapiens) (UniProt Q01094); experiment: ATG_E2F_CIS: Attagene CIS-FACTORIAL HepG2 Assay for human E2F Transcription Factor 1 (AID 2282935); conditions: HepG2 Attagene cis-reporter, E2F reporter RNA transcripts; actives raise or lower the signal
Transcription factor E2F1 (Homo sapiens), sequence (Q01094 whole entry, looked up): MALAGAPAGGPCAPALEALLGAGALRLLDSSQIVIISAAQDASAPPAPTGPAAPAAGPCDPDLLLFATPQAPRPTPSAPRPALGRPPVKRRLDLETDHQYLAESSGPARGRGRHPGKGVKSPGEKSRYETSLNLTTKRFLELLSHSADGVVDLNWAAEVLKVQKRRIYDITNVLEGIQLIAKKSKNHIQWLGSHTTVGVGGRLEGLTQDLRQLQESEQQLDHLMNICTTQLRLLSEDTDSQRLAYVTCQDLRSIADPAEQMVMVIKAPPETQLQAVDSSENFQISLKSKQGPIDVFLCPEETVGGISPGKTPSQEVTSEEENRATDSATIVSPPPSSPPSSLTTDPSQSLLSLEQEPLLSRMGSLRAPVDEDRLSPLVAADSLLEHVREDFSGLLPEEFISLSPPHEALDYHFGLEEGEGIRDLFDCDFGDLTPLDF
Outline: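 HepG2 cells transiently transfected with multiplexed cis-element reporter units, dosed for 24 h. Reporter mRNA measured by RT-PCR, 6-FAM primer-extension labeling, HpaI digestion and capillary electrophoresis; bidirectional fit versus DMSO baseline.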

[17] = ATG_E_Box_CIS: Attagene CIS-FACTORIAL HepG2 Assay for human Enhancer Box (E-box) (AID 2282936); conditions: HepG2 E-box cis-reporter transcription, actives raise or lower the signal
Outline: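 HepG2 cells transiently transfected with multiplexed cis-element reporter units sensing endogenous transcription factor activity; 24 h compound exposure. Reporter mRNA measured by RT-PCR, 6-FAM primer extension, HpaI digestion and capillary electrophoresis; bidirectional fit versus DMSO.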

[18] = ATG_M_61_CIS: Attagene CIS-FACTORIAL HepG2 Assay for M61 Transcription Factor (Internal Marker) (AID 2282937); conditions: HepG2 Attagene CIS-FACTORIAL M61 internal marker reporter; actives raise or lower the signal
Outline: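 Transfect HepG2 with MRTUs; dose 24 h; isolate RNA; reverse-transcribe with DNase I treatment; PCR-amplify, FAM-label and cut with HpaI for 2 h at 37 C; resolve by CE. Bidirectional fitting against DMSO.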

[19] = molecular target: CCAAT/enhancer-binding protein beta (Homo sapiens) (UniProt P17676); experiment: ATG_C_EBP_CIS: Attagene CIS-FACTORIAL HepG2 Assay for human CCAAT/Enhancer Binding Protein (C/EBP) beta (AID 2282927); conditions: HepG2 Attagene cis-factorial transcription factor reporter; actives raise or lower the signal
CCAAT/enhancer-binding protein beta (Homo sapiens), sequence (P17676 whole entry, looked up, the tested form may be a part): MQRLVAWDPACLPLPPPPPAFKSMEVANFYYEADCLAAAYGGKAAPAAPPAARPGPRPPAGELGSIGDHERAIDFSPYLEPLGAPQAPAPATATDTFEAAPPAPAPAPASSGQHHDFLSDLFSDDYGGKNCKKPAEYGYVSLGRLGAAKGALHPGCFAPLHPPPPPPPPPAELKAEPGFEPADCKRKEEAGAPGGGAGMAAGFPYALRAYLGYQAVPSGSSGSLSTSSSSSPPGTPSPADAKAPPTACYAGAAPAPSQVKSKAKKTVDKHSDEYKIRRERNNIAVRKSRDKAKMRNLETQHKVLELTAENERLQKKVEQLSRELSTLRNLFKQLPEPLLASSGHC
Outline: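 Chemical-treated HepG2 cells (24 h) bearing cis-regulated reporter constructs were processed for total RNA, then reverse transcription, PCR amplification, fluorescent primer extension and fragment analysis; gain- and loss-of-signal were fitted against DMSO.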

[20] = molecular target: Retinoic acid receptor alpha (Homo sapiens) (UniProt P10276); experiment: ATG_DR5_RAR_CIS: Attagene CIS-FACTORIAL HepG2 Assay for human Retinoic Acid Receptor Alpha (RARE), DR5 submotif (AID 2282934); conditions: HepG2 Attagene cis-factorial RARE DR5 reporter, mRNA; actives raise or lower the signal
Retinoic acid receptor alpha (Homo sapiens), sequence (P10276 whole entry, looked up): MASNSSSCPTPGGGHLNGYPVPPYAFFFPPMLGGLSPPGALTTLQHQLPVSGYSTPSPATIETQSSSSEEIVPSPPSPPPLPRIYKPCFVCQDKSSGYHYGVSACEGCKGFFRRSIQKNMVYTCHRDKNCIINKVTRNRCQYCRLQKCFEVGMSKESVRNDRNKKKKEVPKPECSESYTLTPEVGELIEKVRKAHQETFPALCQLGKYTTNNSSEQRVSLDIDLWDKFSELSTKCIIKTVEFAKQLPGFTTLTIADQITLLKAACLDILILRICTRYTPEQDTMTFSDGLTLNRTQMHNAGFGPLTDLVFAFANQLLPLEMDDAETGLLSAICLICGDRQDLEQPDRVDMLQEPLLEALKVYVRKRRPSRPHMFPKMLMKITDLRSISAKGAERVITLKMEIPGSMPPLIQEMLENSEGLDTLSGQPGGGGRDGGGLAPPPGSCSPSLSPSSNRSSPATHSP
Outline: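 Transfected HepG2 reporter cells are exposed to chemicals for 24 h. Then RNA is extracted and the DR5 element reporter transcript is measured by RT-PCR and capillary electrophoresis, with bidirectional curve fitting relative to DMSO.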

O=C1C2(Cl)C3(Cl)C4(Cl)C(Cl)(Cl)C5(Cl)C3(Cl)C1(Cl)C5(Cl)C24Cl (centres undefined)
AC50 [1]: 113 µM (active) | outcome [2]: inactive | outcome [3]: inactive | outcome [4]: inactive | AC50 [5]: 106 µM (active) | AC50 [6]: 60.5 µM (active) | outcome [7]: inactive | AC50 [8]: 24.1 µM (active) | AC50 [9]: 14.3 µM (active) | outcome [9]: inactive | AC50 [10]: 2.8 µM (active) | outcome [10]: inactive | AC50 [11]: 2.8 µM (active) and 4.23 µM (active) | outcome [11]: inactive | outcome [12]: inactive | AC50 [13]: 3.57 µM (active) and 3.03 µM (active) | outcome [13]: inactive | AC50 [14]: 18.4 µM (active) | outcome [14]: inactive | outcome [15]: inactive | AC50 [16]: 11.1 µM (active) | outcome [16]: inactive | AC50 [17]: 5.67 µM (active) and 5.25 µM (active) | outcome [17]: inactive | outcome [18]: inactive

C=CC(=O)OCCCCCC(C)C
outcome [1]: inactive | outcome [2]: inactive | outcome [3]: inactive | outcome [4]: inactive | outcome [5]: inactive | outcome [6]: inactive | outcome [7]: inactive | outcome [8]: inactive | outcome [9]: inactive | outcome [19]: inactive | outcome [11]: inactive | outcome [12]: inactive | outcome [13]: inactive | outcome [14]: inactive | outcome [15]: inactive | outcome [20]: inactive | outcome [16]: inactive | outcome [17]: inactive | outcome [18]: inactive
